Assay results: PubChem BioAssay (NCATS)
Several values for one entry are separate records, joined by “and”; a condition that tells them apart may be missing. Identical values can stand only once. Results filed as inconclusive are left out. A call without a number means that no potency is given here. Activity calls are given as the source filed them. Unless noted, calls follow the shape of the dose curve; as a rule, active = well fitted curve in the direction sought with a large enough effect; inconclusive = small, poorly fitted or top-dose-only effect, or another doubt; inactive = no such curve, though single readings can be large; an effect the other way counts as inactive or inconclusive.

How the values were obtained:
[1] = target: Estrogen receptor (Homo sapiens) (UniProt P03372); assay: qHTS assay for small molecule antagonists of estrogen receptor alpha signaling (AID 588513; active = well fitted curve in the direction sought with a large enough effect in the signal ratio, with a control signal flat, not every such curve was filed as active; the % refers to the signal ratio)
Estrogen receptor (Homo sapiens), sequence (P03372 whole entry, looked up): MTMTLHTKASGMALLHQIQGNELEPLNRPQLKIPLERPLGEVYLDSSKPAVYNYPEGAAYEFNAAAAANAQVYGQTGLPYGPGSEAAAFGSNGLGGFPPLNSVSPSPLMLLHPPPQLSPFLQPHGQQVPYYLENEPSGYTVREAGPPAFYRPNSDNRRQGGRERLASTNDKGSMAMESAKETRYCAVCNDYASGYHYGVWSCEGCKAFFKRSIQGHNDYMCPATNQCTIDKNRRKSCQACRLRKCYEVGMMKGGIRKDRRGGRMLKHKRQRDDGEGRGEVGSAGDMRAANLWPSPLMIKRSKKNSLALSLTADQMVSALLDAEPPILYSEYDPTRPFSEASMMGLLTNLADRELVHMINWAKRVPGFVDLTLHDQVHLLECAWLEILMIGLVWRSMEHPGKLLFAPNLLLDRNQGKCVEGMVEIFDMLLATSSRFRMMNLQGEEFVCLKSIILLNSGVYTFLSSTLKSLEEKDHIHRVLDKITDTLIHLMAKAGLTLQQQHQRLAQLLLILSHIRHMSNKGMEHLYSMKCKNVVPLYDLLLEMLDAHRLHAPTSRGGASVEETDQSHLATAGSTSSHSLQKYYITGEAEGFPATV
Method in brief: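 ER-alpha-UAS-bla GripTite HEK 293 cells in 2% charcoal/dextran-treated FBS medium; compounds titrated (1:2, duplicate), then stimulated with 0.5 nM 17-beta-estradiol for 18 h at 37C. CCF4 beta-lactamase fluorescence; Hill-fit IC50 and efficacy.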

[2] = target: Estrogen receptor (Homo sapiens) (UniProt P03372); assay: qHTS assay for small molecule agonists of estrogen receptor alpha signaling (AID 588514; calls by dose curve; also: nearly all actives have a fitted effect of over 70% in size)
Method in brief: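 EC50 and efficacy came from Hill fits of beta-lactamase reporter signal (CCF4 dye, 2 h at room temperature) scaled between DMSO and 20 nM 17-beta-estradiol. Agonist mode: HEK293 ER-alpha-UAS-bla cells in charcoal/dextran-stripped serum medium, 18 h compound exposure at 37 C.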

[3] = qHTS assay for small molecule antagonists of peroxisome proliferator-activated receptor delta signaling (AID 588535); conditions: HEK293T PPARd-UAS-bla, beta-lactamase FRET ratio, 18 h; 460 nm channel;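 also: cells co-treated with a PPAR-delta agonist as stimulator during compound exposure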
Method in brief: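 Fluorescence from CCF4-loaded GeneBLAzer PPAR-delta-UAS-bla HEK293T cells (2 hrs RT loading) quantified reporter inhibition after an 18 hr, 37 C compound exposure across a titration.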

[4] = target: DNA dC->dU-editing enzyme APOBEC-3G (Homo sapiens) (UniProt Q9HC16); assay: qHTS for inhibitors of Vif-A3G interactions: Validation (AID 588379)
DNA dC->dU-editing enzyme APOBEC-3G (Homo sapiens), sequence (Q9HC16 whole entry, looked up): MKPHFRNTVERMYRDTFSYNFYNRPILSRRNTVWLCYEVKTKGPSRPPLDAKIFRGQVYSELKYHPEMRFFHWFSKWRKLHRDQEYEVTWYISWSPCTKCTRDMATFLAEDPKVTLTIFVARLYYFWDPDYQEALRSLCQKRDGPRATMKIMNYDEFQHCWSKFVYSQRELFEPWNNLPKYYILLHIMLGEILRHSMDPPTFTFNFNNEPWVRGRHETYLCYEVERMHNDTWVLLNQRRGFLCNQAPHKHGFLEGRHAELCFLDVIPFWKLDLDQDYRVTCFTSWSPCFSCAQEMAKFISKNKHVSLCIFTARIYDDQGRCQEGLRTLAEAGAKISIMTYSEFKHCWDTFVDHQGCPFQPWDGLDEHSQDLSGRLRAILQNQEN
Method in brief: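 Yellow fluorescence (Ex 488, Em 500-530) of Vif-coexpressing HeLa A3G-eYFP cells, scanned by Acumen cytometer, reports blocked A3G degradation. Cells plated at 700/well overnight at 37 deg C before compound addition, then a further overnight compound incubation at 37 deg C.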

[5] = target: Glucocorticoid receptor (Homo sapiens) (UniProt P04150); assay: qHTS assay for small molecule agonists of glucocorticoid receptor signaling (AID 588532; active = well fitted curve in the direction sought with a large enough effect in the signal ratio, with a control signal flat; the % refers to the signal ratio); conditions: HeLa MMTV-bla, beta-lactamase ratio, agonist, 18 h; stronger effect = higher value; percent of dexamethasone control, DMSO zero
Glucocorticoid receptor (Homo sapiens), sequence (P04150 whole entry, looked up): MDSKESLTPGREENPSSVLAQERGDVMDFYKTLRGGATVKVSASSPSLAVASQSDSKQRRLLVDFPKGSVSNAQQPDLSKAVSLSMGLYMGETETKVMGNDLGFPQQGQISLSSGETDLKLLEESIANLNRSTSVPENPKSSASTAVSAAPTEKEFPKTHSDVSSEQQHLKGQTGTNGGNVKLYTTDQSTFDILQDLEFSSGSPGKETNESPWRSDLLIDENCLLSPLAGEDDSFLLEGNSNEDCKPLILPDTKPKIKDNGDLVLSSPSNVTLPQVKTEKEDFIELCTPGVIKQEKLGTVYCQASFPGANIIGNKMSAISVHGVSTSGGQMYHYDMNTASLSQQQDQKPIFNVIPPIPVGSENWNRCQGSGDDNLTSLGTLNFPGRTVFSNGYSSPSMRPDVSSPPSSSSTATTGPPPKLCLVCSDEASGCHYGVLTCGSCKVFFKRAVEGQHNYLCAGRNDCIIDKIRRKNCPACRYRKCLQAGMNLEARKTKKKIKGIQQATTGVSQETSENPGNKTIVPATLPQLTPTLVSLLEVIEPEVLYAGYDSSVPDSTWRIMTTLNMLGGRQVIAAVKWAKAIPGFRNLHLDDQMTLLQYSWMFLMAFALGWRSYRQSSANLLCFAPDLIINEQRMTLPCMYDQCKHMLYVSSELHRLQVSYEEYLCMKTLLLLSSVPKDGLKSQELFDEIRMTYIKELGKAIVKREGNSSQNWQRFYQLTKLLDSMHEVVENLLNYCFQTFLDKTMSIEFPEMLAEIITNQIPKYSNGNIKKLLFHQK
Method in brief: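 MMTV-bla HeLa beta-lactamase reporter cells in 1% charcoal/dextran FBS medium, compounds up to 92 uM for 18 h at 37 C, CCF4 readout; normalized to 0.1 uM dexamethasone (100%), EC50 and efficacy from Hill fits.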

[6] = qHTS for Inhibitors of ATXN expression: Validation (AID 588378); also: series mostly up to about 57 µM; nearly all actives have a fitted effect of over 75% in size
Method in brief: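 HEK293 cells carrying ATXN2-firefly luciferase reporter, treated with compound 24 h at 37 °C. Viability read first by CellTiter-Fluor (405/525 nm), then reporter expression by Bright-Glo luminescence; controls were a known ATXN2 expression inhibitor and a luciferase inhibitor.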

[7] = target: Glucocorticoid receptor (Homo sapiens) (UniProt P04150); assay: qHTS assay for small molecule antagonists of glucocorticoid receptor signaling (AID 588533; active = well fitted inhibition curve with a large enough effect in the signal ratio, with a control signal flat, not every such curve was filed as active; the % refers to the signal ratio;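 also: cells stimulated with 2 nM dexamethasone as agonist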)
Method in brief: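 Antagonist-mode qHTS: compound titrations added to GRE-bla HeLa cells, then dexamethasone 2 nM final; 18 h, 37 C. CCF4 FRET fluorescence normalized to dexamethasone and DMSO; IC50 from Hill fit.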

## Cc1ncc([N+](=O)[O-])n1CCO
[1]
  Potency: inactive
[2]
  outcome: inactive
[3]
  max response: -0.982%

## O=c1oc2c(O)c(O)cc3c(=O)oc4c(O)c(O)cc1c4c23
[4]
  outcome: inactive

## CC(=O)Oc1ccccc1C(=O)Nc1ncc([N+](=O)[O-])s1
[1]
  Potency: inactive
[5]
  activation: -4.89% (inactive)
[3]
  max response: -31.7%

## CCN1CCCC1CNC(=O)c1cc(S(N)(=O)=O)ccc1OC (configuration not stated)
[6]
  Potency: inactive
[4]
  outcome: inactive

## NC(=O)c1ccc2[nH]ccc2c1
[6]
  Potency: inactive

## N=C(N)c1ccc(OCCCCCOc2ccc(C(=N)N)cc2)cc1
[1]
  Potency: inactive
[2]
  outcome: inactive
[5]
  activation: -5.79% (inactive) and -1.59% (inactive)
[7]
  outcome: inactive
[3]
  max response: -25.7%

## CCc1cc(C(N)=S)ccn1
[5]
  activation: 1.04% (inactive)
[7]
  outcome: inactive
[3]
  max response: -62.7% and 18.6%

## CC1CC2C3CCC4=CC(=O)C=C[C@]4(C)[C@@]3(F)[C@@H](O)C[C@]2(C)[C@@]1(O)C(=O)CO (some centres not stated)
[6]
  Potency: inactive

## C[C@]12C=CC(=O)C=C1CC[C@@H]1[C@@H]2C(=O)C[C@@]2(C)[C@H]1CC[C@]2(O)C(=O)CO
[1]
  Potency: inactive
[2]
  outcome: inactive

## CCN(CC)CC#CCOC(=O)C(O)(c1ccccc1)C1CCCCC1 (configuration not stated)
[6]
  Potency: inactive

## COc1ccc2cc3[n+](cc2c1OC)CCc1cc2c(cc1-3)OCO2
[1]
  Potency: inactive
[5]
  activation: 1.14% (inactive)

## CC(=O)[C@H]1CC[C@H]2[C@@H]3CCC4=CC(=O)CC[C@]4(C)[C@H]3CC[C@]12C
[6]
  Potency: inactive
[4]
  outcome: inactive
[2]
  outcome: inactive
